The test system of assay [1] is Wnt5a (protein binding on small-molecule microarray). The assay is described as follows: Wnt5a binders on small-molecule microarray, primary screen, biophysical, 635/667 nm fluorescence (AID 1142).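 Further: fluorescence read at 667 nm with signal to noise per printed feature.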 The note with it: 635 nm fluorescence, higher = more signal.
The nature of assay [2]: cell viability in Huh7 cells, primary screen, cytotoxicity control for HCV replication inhibitor project, CellTiter-Glo luminescence, basal, 48 h (AID 1143).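 Further: Huh7 hepatoma cells carrying a hepatitis C replication reporter with no stimulus; test concentration not given here.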 The note with it: Huh7 HCV replicon, higher = more signal, called active from +8 up or from −8 down.
The nature of assay [3]: P. aeruginosa biofilm formation inhibitors, primary screen, PAO1 strain, BacTiter-Glo luminescence, LB-PBS (AID 1144). The note with it: 12 h, higher = more signal.
The nature of assay [4]: CREB reporter modulators without forskolin, primary screen, cell-based, PC12, CRE-LacZ reporter, unstimulated (AID 1145). The note with it: no forskolin, luminescence, 4.5 h, higher = more signal, called active from +8 up or from −8 down.
Assay [5] in a line: CREB reporter modulators under forskolin, primary screen, cell-based, PC12, CRE-LacZ reporter, forskolin-stimulated (AID 1146).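 Further: PC12 cells with 6xCRE LacZ reporter stimulated by forskolin 10 µM; beta-galactosidase reporter signal reflecting CREB driven transcription.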 The note with it: luminescence, 4.5 h, higher = more signal, called active from +8 up or from −8 down.
The target of assay [6] is Streptavidin (Streptomyces avidinii) (UniProt P22629). Put plainly: streptavidin binders on small-molecule microarray, primary screen, artefact control for SMM compound annotation, biophysical, 635/667 nm fluorescence (AID 1147).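 Further: signal reflects streptavidin binding to arrayed compounds as a control protein.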 Conditions: streptavidin binding, higher = more signal.
Sequence of Streptavidin (Streptomyces avidinii) (P22629 whole entry, looked up): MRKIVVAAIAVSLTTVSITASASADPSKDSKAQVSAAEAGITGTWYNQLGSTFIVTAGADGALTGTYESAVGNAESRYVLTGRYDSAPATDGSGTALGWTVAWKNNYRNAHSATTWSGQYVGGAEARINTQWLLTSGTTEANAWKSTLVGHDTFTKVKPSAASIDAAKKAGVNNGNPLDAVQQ
Assay [7] can be described thus: small-molecule binders of probe aInhba, primary screen, biochemical, small-molecule microarray, 635/667 nm fluorescence (AID 1148).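 Further: score merges 667nm spot fluorescence with signal-to-noise for antibody binding to printed compounds.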 Conditions: higher = more signal.
Assay [8] concerns the target Torsin-1A (Homo sapiens) (UniProt O14656). Put plainly: torsin A binders from cell lysate, primary screen, small-molecule microarray, wild-type, 635/667 nm (AID 1149). Conditions: COS7 hTOR1A-WT lysate, 635 nm fluorescence, higher = more signal.
For assay [9] the target is unchanged. The assay is described as follows: small-molecule binders of mutant TOR1A in lysate, primary screen, cell lysate, small-molecule microarray, COS7 lysate, 635/667 nm fluorescence (AID 1150).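 Further: score pools 667 nm emission and signal to noise measuring lysate protein binding.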 Conditions: COS7 hTOR1A mutant lysate, 635 nm fluorescence, higher = more signal.
The subject of assay [10] is Sonic hedgehog protein (Shh). The assay is described as follows: small-molecule binders of Shh protein, primary screen, biochemical, small-molecule microarray, 635/667 nm fluorescence (AID 1151).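 Further: Shh protein binding to compounds spotted on small-molecule microarray slides; score combines spot fluorescence intensity with signal-to-noise across triplicate slides.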 Conditions: small-molecule microarray binding, 635 nm fluorescence; higher = more signal.
A short description of assay [11]: E. coli DRC41 culture turbidity changes, primary screen, E. coli filamentation inducer project, strain DRC41, OD650, 48 h (AID 1152).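 Further: E. coli MC1000 strain DRC41 lacking acrAB efflux pump and sulA.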 Conditions: E. coli DRC41 (acrAB sulA), higher = more signal, called active from +8 up or from −8 down.
Assay [12] can be described thus: small-molecule binders of probe aLefty1, primary screen, biochemical, small-molecule microarray, 635/667 nm fluorescence (AID 1153).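 Further: score merges spot fluorescence with signal-to-noise ratio from the scanned slide images.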 The note with it: higher = more signal.
The nature of assay [13]: PSAC antagonists in infected red cells, primary screen, cell-based, P. falciparum Indochina, OD700, 1 h (AID 1154). The note with it: P. falciparum Indochina infected RBC osmotic lysis, higher = more signal, called active from +8 up or from −8 down.
Assay [14] is described as follows: PSAC antagonists in infected red cells, primary screen, cell-based, P. falciparum Indochina, OD700, 2 h (AID 1155).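 Further: lysis reports solute entry through the parasite surface anion channel PSAC; channel blockers reduce lysis of infected cells.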 The note with it: P. falciparum Indochina infected erythrocytes, osmotic lysis OD700; higher = more signal, called active from +8 up or from −8 down.
Assay [15] is described as follows: osmotic lysis modulators in infected erythrocytes, primary screen, PSAC antagonist project, cell-based, P. falciparum Indochina, OD700, 3 h (AID 1156). The note with it: higher = more signal, called active from +8 up or from −8 down.
Assay [16] is described as follows: PSAC antagonists in infected red cells, primary screen, cell-based, P. falciparum Indochina, OD700, 18 h (AID 1157). Conditions: P. falciparum Indochina infected erythrocytes, osmotic lysis OD700, 18 h; higher = more signal, called active from +8 up or from −8 down.
Assay [17] in a line: modulators of S6 phosphorylation in cells, primary screen, cell-based, A549, cytoblot, luminescence, serum-stimulated (AID 1158).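 Further: serum-stimulated A549 lung adenocarcinoma cells; signal is phosphorylated S6 detected by cytoblot immunostaining with HRP secondary.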 Conditions: A549 phospho-S6 cytoblot, 5 h, higher = more signal.
The target of assay [18] is NADPH oxidase 2 (Homo sapiens) (UniProt P04839). The assay is described as follows: NOX2-dependent H2O2 signal modulators, primary screen, NOX inhibitor project, cell-based, HEK293-NOX2, PMA-stimulated, Amplex Red fluorescence (AID 1159). Further: test concentration not given here. Conditions: 45 min, higher = more signal, called active from +8 up or from −8 down.
Sequence of NADPH oxidase 2 (Homo sapiens) (P04839 whole entry, looked up): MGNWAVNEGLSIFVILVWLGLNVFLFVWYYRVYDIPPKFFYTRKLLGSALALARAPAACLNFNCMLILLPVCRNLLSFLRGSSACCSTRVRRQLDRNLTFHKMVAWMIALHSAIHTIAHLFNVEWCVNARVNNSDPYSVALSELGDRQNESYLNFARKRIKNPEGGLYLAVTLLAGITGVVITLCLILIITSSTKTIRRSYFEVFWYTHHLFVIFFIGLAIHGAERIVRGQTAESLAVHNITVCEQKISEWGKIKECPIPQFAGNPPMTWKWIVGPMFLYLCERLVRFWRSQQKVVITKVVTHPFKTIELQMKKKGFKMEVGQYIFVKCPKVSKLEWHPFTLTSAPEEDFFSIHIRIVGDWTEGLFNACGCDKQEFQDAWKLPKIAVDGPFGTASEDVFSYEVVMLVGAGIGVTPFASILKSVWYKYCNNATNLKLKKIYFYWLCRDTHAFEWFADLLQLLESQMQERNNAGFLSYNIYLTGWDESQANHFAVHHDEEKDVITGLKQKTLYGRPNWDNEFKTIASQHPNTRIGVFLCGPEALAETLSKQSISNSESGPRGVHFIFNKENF
Assay [19] addresses NADPH oxidase 4 (Homo sapiens) (UniProt Q9NPH5). Put plainly: NOX4-dependent H2O2 signal modulators, primary screen, NOX inhibitor project, cell-based, HEK293-NOX4, tetracycline-induced, Amplex Red fluorescence (AID 1160). Conditions: 45 min, higher = more signal, called active from +8 up or from −8 down.
Assay [20] deals with NADPH oxidase 5 (Homo sapiens) (UniProt Q96PH1). The assay is described as follows: NOX5-dependent H2O2 signal modulators, primary screen, NOX inhibitor project, cell-based, HEK293-NOX5, Amplex Red fluorescence (AID 1161). Conditions: HEK293-NOX5, ionomycin, 45 min, higher = more signal.
Sequence of NADPH oxidase 5 (Homo sapiens) (Q96PH1 whole entry, looked up): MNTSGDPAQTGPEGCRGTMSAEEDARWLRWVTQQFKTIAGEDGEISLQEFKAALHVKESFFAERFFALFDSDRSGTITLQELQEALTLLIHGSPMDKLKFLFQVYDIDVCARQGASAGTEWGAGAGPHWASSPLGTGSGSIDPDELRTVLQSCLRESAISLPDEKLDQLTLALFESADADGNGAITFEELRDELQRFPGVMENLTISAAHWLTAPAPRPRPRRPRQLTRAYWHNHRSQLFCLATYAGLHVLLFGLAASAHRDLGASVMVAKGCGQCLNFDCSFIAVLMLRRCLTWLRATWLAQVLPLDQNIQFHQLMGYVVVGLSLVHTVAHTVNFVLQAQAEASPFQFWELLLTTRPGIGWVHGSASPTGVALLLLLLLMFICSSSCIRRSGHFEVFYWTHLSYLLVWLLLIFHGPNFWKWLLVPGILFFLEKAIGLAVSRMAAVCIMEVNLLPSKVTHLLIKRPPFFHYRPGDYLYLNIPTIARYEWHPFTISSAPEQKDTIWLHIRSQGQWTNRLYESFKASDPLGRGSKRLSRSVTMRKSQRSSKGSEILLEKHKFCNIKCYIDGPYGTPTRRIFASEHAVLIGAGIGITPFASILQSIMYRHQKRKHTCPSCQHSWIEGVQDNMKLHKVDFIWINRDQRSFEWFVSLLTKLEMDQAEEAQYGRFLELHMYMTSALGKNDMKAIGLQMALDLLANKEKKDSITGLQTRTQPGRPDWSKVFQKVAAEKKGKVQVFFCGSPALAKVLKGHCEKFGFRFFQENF

Active and inactive are the calls of the source. Unless noted, how the calls were made is not given here.

Sequence of Torsin-1A (Homo sapiens) (O14656 whole entry, looked up): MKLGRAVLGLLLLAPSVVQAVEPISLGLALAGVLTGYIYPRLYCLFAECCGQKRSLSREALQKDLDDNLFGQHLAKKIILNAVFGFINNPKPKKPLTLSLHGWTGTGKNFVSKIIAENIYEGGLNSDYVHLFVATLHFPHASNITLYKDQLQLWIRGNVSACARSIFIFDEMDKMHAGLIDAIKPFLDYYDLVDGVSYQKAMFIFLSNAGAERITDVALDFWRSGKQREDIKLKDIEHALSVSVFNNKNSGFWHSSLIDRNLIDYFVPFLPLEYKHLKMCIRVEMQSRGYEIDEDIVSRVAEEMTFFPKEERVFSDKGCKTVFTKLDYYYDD
Sequence of NADPH oxidase 4 (Homo sapiens) (Q9NPH5 whole entry, looked up): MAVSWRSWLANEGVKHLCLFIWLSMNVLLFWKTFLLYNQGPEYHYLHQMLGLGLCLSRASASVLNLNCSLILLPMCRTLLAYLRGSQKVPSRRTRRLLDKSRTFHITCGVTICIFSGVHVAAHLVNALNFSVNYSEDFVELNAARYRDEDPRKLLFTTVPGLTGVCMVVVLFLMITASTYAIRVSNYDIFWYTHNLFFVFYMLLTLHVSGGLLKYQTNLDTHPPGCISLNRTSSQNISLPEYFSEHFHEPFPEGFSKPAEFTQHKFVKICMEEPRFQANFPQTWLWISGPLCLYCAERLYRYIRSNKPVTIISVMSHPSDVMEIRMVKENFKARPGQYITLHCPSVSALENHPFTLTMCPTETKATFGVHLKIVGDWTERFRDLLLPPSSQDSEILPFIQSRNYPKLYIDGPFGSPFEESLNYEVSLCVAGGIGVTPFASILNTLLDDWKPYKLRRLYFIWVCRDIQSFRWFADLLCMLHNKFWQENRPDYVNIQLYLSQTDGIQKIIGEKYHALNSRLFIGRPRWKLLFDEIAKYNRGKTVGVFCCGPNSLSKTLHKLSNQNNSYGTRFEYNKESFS

With `CCOC(=O)C[C@H]1[C@H](OC(=O)c2ccc(C(=O)c3ccccc3)cc2)[C@@H](NC(=O)CC(C)C)c2cc(OCCCO)ccc2N1C(=O)c1ccccc1`, the composite z-score in assay [1] is 0.154; in assay [6], 1.17; in [7], -0.0131; with Torsin-1A (Homo sapiens) [8], 0.125; with Torsin-1A (Homo sapiens) [9], 0.442; in [10], 1.32. Besides, the composite z-score in [12] is -0.191. Further, the z-score is -0.133 (inactive) in assay [2]; -0.367 (inactive) in [3]; 3.01 (inactive) in assay [4]; -0.443 (inactive) in [5]; -0.804 (inactive) in assay [11]; 1.06 (inactive) in [13]. The z-score in [14] was 0.966 (inactive); in [15] it was -0.416 (inactive); in assay [16], 0.26 (inactive); in assay [17], -0.163; in [18], 1.49 (inactive); in assay [19] it was 0.861 (inactive). In addition, in assay [20], the z-score was found to be 1.24.
Regarding `COc1ccccc1CN1C(=O)c2ccccc2[C@](Cc2ccccc2I)(C(=O)O)[C@@H]1c1ccc(CO)cc1`, the composite z-score worked out at 0.638 in assay [1]; 1.09 in assay [6]; 0.0753 in [7]; 0.399 with Torsin-1A (Homo sapiens) [8]; 1.54 with Torsin-1A (Homo sapiens) [9]; 1.61 in assay [10]. In assay [12], this compound showed a composite z-score of 0.0366. Besides, the z-score was -1.03 (inactive) in assay [2]; 0.776 (inactive) in assay [3]; 0.145 (inactive) in assay [4]; -0.677 (inactive) in assay [5]; 1.03 (inactive) in [11]; 5.55 (inactive) in assay [13]. The z-score is 1.09 (inactive) in assay [14]; -0.0546 (inactive) in assay [15]; 0.426 (inactive) in [16]; -0.523 in assay [17]; 1.03 (inactive) in assay [18]; 0.616 (inactive) in assay [19]. In addition, in [20], the z-score was determined as 0.646.
As to `[N-]=[N+]=NCc1ccccc1[C@H]1OC(c2ccc(OCCCO)cc2)=N[C@@]1(Cc1ccccc1N=[N+]=[N-])C(=O)NCC(O)CO` (stereo not given in full), the composite z-score is 0.462 in [1]; 0.9 in [6]; 0.346 in assay [7]; 0.256 in the assay with Torsin-1A (Homo sapiens) [8]; 0.301 with Torsin-1A (Homo sapiens) [9]; -0.562 in [10]. The compound further came in with a composite z-score in assay [12] of 0.54. Moreover, the z-score is -3.57 (inactive) in [2]; 0.401 (inactive) in assay [3]; 0.745 (inactive) in assay [4]; -1.22 (inactive) in assay [5]; -0.502 (inactive) in assay [11]; 27.6 (active) in [13]. In addition, the z-score in [14] is 21 (active); in assay [15] it was 1.37 (inactive); in assay [16], 2.09 (inactive); in assay [17] it was -0.48; in assay [18], -3.08 (inactive); in assay [19], -0.592 (inactive). In assay [20], this compound registered a z-score of -1.71.
In the case of `COc1ccc([C@H]2OC[C@@H]3C[C@H](Cc4ccccc4)C(=O)N32)cc1`, the composite z-score was 0.204 in assay [1]; -0.371 in assay [6]; -0.0962 in assay [7]; 0.48 in the assay with Torsin-1A (Homo sapiens) [8]; 0.0464 with Torsin-1A (Homo sapiens) [9]; 0.532 in assay [10]. This compound also returned a composite z-score in assay [12] of 0.015. In addition, the z-score in assay [2] was -3.52 (inactive); in assay [3], 0.305 (inactive); in [4] it was 1.99 (inactive); in assay [5], 0.213 (inactive); in [11] it was -0.446 (inactive); in [13], 1.96 (inactive). Also, the z-score is 0.92 (inactive) in assay [14]; -0.356 (inactive) in assay [15]; 0.284 (inactive) in assay [16]; -0.133 in [17]; 0.829 (inactive) in [18]; 0.284 (inactive) in [19]. Moreover, in assay [20], the z-score was found to be 0.695.
Regarding `CC(CO)N1C(=O)[C@@H]2[C@H]3C(=O)OCC=C[C@H]3OC23C=CCN(Cn2nnc4ccccc42)C(=O)[C@@H]13` (stereo not given in full), the composite z-score in assay [1] was -0.33; in assay [6], -0.78; in assay [7], -0.213; with Torsin-1A (Homo sapiens) [8], -0.49; with Torsin-1A (Homo sapiens) [9] it was -1.26; in assay [10], 0.464. The same compound came in with a composite z-score in assay [12] of -0.147. Besides, the z-score in assay [2] is -0.407 (inactive); in [3], 1.48 (inactive); in assay [4], 0.0524 (inactive); in [5], -0.391 (inactive); in assay [11], -0.597 (inactive); in [13], 0.638 (inactive). The z-score is 0.359 (inactive) in assay [14]; 0.029 (inactive) in assay [15]; 0.0866 (inactive) in assay [16]; -0.0773 in assay [17]; 0.698 (inactive) in [18]; 0.672 (inactive) in assay [19]. In addition, the z-score in [20] is 1.78.

For the origin of these results see PubChem BioAssay.
